A selection: hits, their analogues and other compounds. The true share with any hit is near 14%.
HSD17B inhib = qHTS Assay for Inhibitors of HSD17B4, hydroxysteroid (17-beta) dehydrogenase 4; 3-hydroxyacyl-CoA dehydrogenase type-2 (Homo sapiens), Q99714; recombinant HSD17B10, NADH fluorescence kinetic; Potency, µM (highest dose often 57.1 µM), for inactives: at the top dose activity change, negative = inhibition, actives largely listed as inhibitors; 7.6% of 75,000 active; AID 893, 2007;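 further: the protocol describes HADH2 (HSD17B10) and not the HSD17B4 of the title; potency means the concentration at half of the fitted maximal effect; on the % scale 0 is the no-effect control and ±100 the full control effect; nearly all actives have a fitted effect of over 70% in size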
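Enzyme plus compound, 15 min room temperature; substrate mix added (NAD+ 1 mM, beta-hydroxybutyryl-CoA 90 uM final); plates read kinetically for NADH fluorescence. HADH2 was His-tagged, E. coli-derived, 20 nM.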
AID923 = qHTS Assay for Allosteric/Competitive Inhibitors of Caspase-1: Spectroscopic Profiling in AFC Spectral Region; compound fluorescence, AFC spectral region (405/520 nm); Potency, µM (series often up to 57.5 µM), inactives show top-dose fluorescence increase, hits mostly activators; 1.1% of 75,000 active; AID 923, 2007; further: potency means the concentration at half of the fitted maximal effect; 0% is about no effect
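Compound autofluorescence profiled at 405 nm ex/520 nm em during kinetic caspase 1 run (50 nM enzyme, 5 uM Ac-WEHD-AFC, HEPES pH 7.5, 10 mM DTT). Titration up to 57 uM; baseline from regression intercept, normalized to AFC standard curve.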
HADH2 inhib = qHTS Assay for Inhibitors of HADH2 (Hydroxyacyl-Coenzyme A Dehydrogenase, Type II). Potency, µM (doses to about 57.1 µM), for the others: at the top dose activity change, negative = inhibition, actives largely listed as inhibitors. 3.4% of 73,000 active. 3-hydroxyacyl-CoA dehydrogenase type-2 (Homo sapiens), Q99714. recombinant HADH2, NADH fluorescence, beta-hydroxybutyryl-CoA; further: potency means the concentration at half of the fitted maximal effect; on the % scale 0 is the no-effect control and ±100 the full control effect; nearly all actives have a fitted effect of over 60% in size
Target sequence (Q99714 whole entry, looked up, one chain of several): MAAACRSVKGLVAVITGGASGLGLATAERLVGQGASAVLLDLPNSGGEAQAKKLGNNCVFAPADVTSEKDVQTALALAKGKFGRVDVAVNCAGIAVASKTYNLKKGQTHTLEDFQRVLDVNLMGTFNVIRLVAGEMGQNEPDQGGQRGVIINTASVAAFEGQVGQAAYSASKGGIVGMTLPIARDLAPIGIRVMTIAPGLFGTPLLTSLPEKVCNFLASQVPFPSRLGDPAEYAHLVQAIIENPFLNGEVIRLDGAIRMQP
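20 nM HADH2 + cpd, 15 min RT; add 1 mM NAD+/90 uM beta-hydroxybutyryl-CoA; kinetic fluorescence 360/450 nm, 4 min. Tris-HCl pH 9.0, 0.01% Tween-20.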
CRE Fsk mod = Cell signaling CRE-BLA (Fsk stim) | CHO CRE-bla reporter (cAMP response element driving beta-lactamase), forskolin EC10, beta-lactamase ratio | Potency, µM (series often up to 38.2 µM), without a hit: top-dose activity change, negative = inhibition, usual class: activators | 2.5% of 71,000 active; active means well fitted activation curve with a large enough effect in the signal ratio, with a control signal flat, not every such curve was filed as active; inconclusive means small, poorly fitted or top-dose-only effect, or effect the other way, or a change in a side signal; the % refers to the signal ratio; further: potency means the concentration at half of the fitted maximal effect; % of control where 0% means no effect
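Cells were plated overnight at 37 °C, exposed to compound titrations plus EC10 NKH 477 for 3 h, then given CCF4 dye for 2 h at room temperature. Blue/green (460/530 nm) ratio was converted to %Activity and AC50 values calculated.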
A350 autofl = qHTS Assay for Spectroscopic Profiling in A350 Spectral Region; Compound autofluorescence, 340/450 nm, Alexa 350 dye-equivalents; active compounds read high; max dye-equivalent concentration, M; 11% of 59,000 active; in the data active means max dye-equivalent concentration above about 10 nM; inconclusive means mostly about 1.1 nM to 9.6 nM
4-MU autofl = qHTS Assay for Spectroscopic Profiling in 4-MU Spectral Region; max dye-equivalent concentration, M; compound autofluorescence, 340/450 nm, 4-MU equivalents; active compounds read high; 11% of 59,000 active; in the data active means max dye-equivalent concentration above about 10 nM; inconclusive means mostly about 1.1 nM to 9.6 nM
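Compounds in 100 mM Tris, pH 8.0, sat 15 min at room temperature before fluorescence was read at 340 nm excitation/450 nm emission; a per-plate six-point 4-MU standard curve converted signals to dye-equivalent concentration at each compound concentration.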
Numbers without * were called inactive; i = inactive; u = inconclusive; x = no result shown; [ ] = another dose, or the depositor's remark. Unless noted, the call rests on the fitted dose curve; in most records, active means well fitted curve in the direction sought with a large enough effect; inconclusive means small, poorly fitted or top-dose-only effect, or another doubt; inactive means no such curve, though single readings can be large; an effect the other way counts as inactive or inconclusive.

SMILES	HSD17B inhib	AID923	HADH2 inhib	CRE Fsk mod	A350 autofl	4-MU autofl
COc1ccccc1N1CCN(S(=O)(=O)c2cccc(F)c2)CC1	3.8%	0.9%	6.6%	4.2%	i	i
CCOC(=O)C(C)Sc1nc2c(cnn2-c2ccc(C)cc2)c(=O)[nH]1 (stereo unspecified)	8.9%	-1.0%	1.1%	u	i	i
O=C(O)COc1cccc(-c2ocnc2-c2nc(-c3ccccc3)c(-c3ccccc3)o2)c1	31.6µM*	-2.8%	4.4%	u	x	x
CCOc1cc(C2c3c(n[nH]c3C)C(=O)N2c2ccc(Br)cc2)ccc1O (stereo unspecified)	u	-1.5%	u	u	i	i
COc1ccc2c(c1)CCc1c(C(=O)Nc3ccc(OC)c(OC)c3)noc1-2	96.7%	2.1%	9.7%	-0.1%	1.03e-08M*	u
CCOC(=O)CSC1=C(C#N)C(C)C2=C(CCCC2=O)N1 (stereo unspecified)	87.7%	7.3%	-19.0%	12.4%	5.42e-08M*	6.54e-08M*
O=C(OCc1nc2ccccc2s1)c1cccc(S(=O)(=O)N2CCOCC2)c1	-22.2%	-0.8%	10.7%	u	u	i
O=c1c2c3c(sc2nc2sc(CN4CCOCC4)cn12)CCCC3	-3.6%	-2.2%	0.2%	7.1%	1.05e-08M*	u
O=C(NCc1cn2ccsc2n1)c1c(F)cccc1Cl	7.1%	0.6%	-2.4%	-11.3%	x	x
CC1Cc2cc(C(=O)O)ccc2O1 (stereo unspecified)	3.3%	0.4%	6.3%	-2.3%	i	i
N#C/C(=C\c1ccc(O)c(O)c1)C(=O)OCCc1cccs1	15.8µM*	-1.8%	12.6µM*	-19.3%	x	x
O=C1c2ccccc2C(=O)N1CC1c2ccccc2CCN1C(=O)N1CCOCC1 (stereo unspecified)	x	x	x	x	1.75e-07M*	1.5e-07M*
COc1ccc(NC(=O)c2cc(S(=O)(=O)N3CCCCC3)ccc2N2CCCCC2)cn1	-20.0%	0.1%	-5.9%	6.0%	1.58e-08M*	1.29e-08M*
COc1ccc2[nH]c(=O)c(CN(C(=O)COc3ccccc3)C(C)C)cc2c1	31.6µM*	0.5%	-2.1%	9.6%	2.52e-07M*	1.95e-07M*
O=C(c1ccco1)c1n[nH]nc1-c1ccccc1	-20.9%	3.4%	-21.5%	0.6%	x	x
CCN(C(C)=O)c1nnc(CSc2nc3ccccc3s2)s1	u	-0.5%	-11.1%	12.6µM*	i	i
CCOC(=O)Cn1c(CCC(=O)O)ccc1-c1ccc(F)cc1	25.1µM*	0.0%	57.3%	-4.9%	x	x
CCC(=O)N1CCN(c2ccc(NC(=O)c3cc4ccccc4o3)cc2Cl)CC1	25.1µM*	1.1%	5.5%	u	i	u
N#Cc1ccc(C23CC4(C2)[C@H](CN(Cc2cccnc2)[C@@H]4c2ccccc2)C3c2ccccc2)cc1 (stereo partly specified)	-12.0%	1.4%	x	x	x	x
CCCn1c(C)nc2c(NCCN3CCCC3)nc(C)nc21	23.4%	2.5%	15.0%	u	x	x
c1ccc(N2CCN(Cc3ccsc3)CC2)nc1	7.9%	2.2%	2.7%[11.4 µM]	u	x	x
CC(C)(C)c1ccc(-c2nnc(SCc3ccc(Cl)cc3)n2-c2cccc(C(F)(F)F)c2)cc1	4.5%[11.4 µM]	0.5%[11.5 µM]	-1.0%[11.4 µM]	4.1%[7.6 µM]	i	i
O=C(Cc1cccs1)Nc1ccccn1	-12.9%	3.3%	-14.6%	u	i	i
COc1ccccc1OCCOc1ccccc1/C=N/n1cnnc1	3.8%	-1.4%	9.5%	x	x	x
CCOC(=O)CSc1nc2sc3c(c2c(=O)n1CC)CC(C)(C)OC3	-8.8%	-1.3%	-17.2%	u	x	x
